{"source": "PubChem BioAssay AID1159580", "about": "(chemical genetic matrix, 2015)", "assay": "chemical genetic growth profiling, strain panel (AID 1159580);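 note: tested at 20 µM; growth read once vehicle control cultures reached saturation at 30 °C; 1 = growth at the plate median or of vehicle wells; lower values mean less growth of the strain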", "conditions": "growth OD", "note": "Among all 5,500 compounds or so, about 2,000 (36%) were called active. About 18% were inconclusive and are not listed. Some of the results follow. Unmarked numbers belong to inactive results. Cut-off read from the data, not from the text of the source: active = normalized growth mostly below about 0.91 (no sharp cut-off); inconclusive = no clear call, values can overlap the other calls; inactive = mostly above about 0.92.", "data": [{"smiles": "C#C[C@]1(O)CCC2C3CCC4=CC(=O)CC[C@@H]4C3CC[C@@]21C", "note": "(some centres undefined)", "values": [{"measurement": "normalized growth", "setting": "S. cerevisiae deletion strains, locus YJR066W, strain TOR1, stronger effect = lower value", "value": 0.909}, {"measurement": "normalized growth", "setting": "S. cerevisiae deletion strains, locus YKL009W, strain mrt4, stronger effect = lower value", "value": 0.954}, {"measurement": "normalized growth", "setting": "S. cerevisiae deletion strains, locus YKL068W, stronger effect = lower value", "value": 0.989}, {"measurement": "normalized growth", "setting": "S. cerevisiae deletion strains, locus YKL085W, strain MDH1 (second series), stronger effect = lower value", "value": 0.986}, {"measurement": "normalized growth", "setting": "S. cerevisiae deletion strains, locus YKL085W, strain MDH1, stronger effect = lower value", "value": 0.986}, {"measurement": "normalized growth", "setting": "S. cerevisiae deletion strains, locus YKL160W, strain elf1, stronger effect = lower value", "value": 1.01}, {"measurement": "normalized growth", "setting": "S. cerevisiae deletion strains, locus YKL190W, strain CNB1, stronger effect = lower value", "value": 0.977}, {"measurement": "normalized growth", "setting": "S. cerevisiae deletion strains, locus YKR001C, strain vps1, stronger effect = lower value", "value": 0.946}, {"measurement": "normalized growth", "setting": "S. cerevisiae deletion strains, locus YKR026C, strain gcn3, stronger effect = lower value", "value": 0.979}, {"measurement": "normalized growth", "setting": "S. cerevisiae deletion strains, locus YKR091W, strain srl3, stronger effect = lower value", "value": 0.982}, {"measurement": "normalized growth", "setting": "S. cerevisiae deletion strains, locus YLL001W, strain dnm1, stronger effect = lower value", "value": 0.972}, {"measurement": "normalized growth", "setting": "S. cerevisiae deletion strains, locus YLL026W, stronger effect = lower value", "value": 0.994}, {"measurement": "normalized growth", "setting": "S. cerevisiae deletion strains, locus YLL041C, strain sdh2, stronger effect = lower value", "value": 0.974}, {"measurement": "normalized growth", "setting": "S. cerevisiae deletion strains, locus YLR027C, strain aat2, stronger effect = lower value", "value": 0.983}, {"measurement": "normalized growth", "setting": "S. cerevisiae deletion strains, locus YLR039C, strain RIC1, stronger effect = lower value", "value": 0.862}, {"measurement": "normalized growth", "setting": "S. cerevisiae deletion strains, locus YLR058C, strain SHM2, stronger effect = lower value", "value": 0.989}, {"measurement": "normalized growth", "setting": "S. cerevisiae deletion strains, locus YLR102C, strain apc9, stronger effect = lower value", "value": 0.978}, {"measurement": "normalized growth", "setting": "S. cerevisiae deletion strains, locus YLR113W, strain HOG1, stronger effect = lower value", "value": 0.958}, {"measurement": "normalized growth", "setting": "S. cerevisiae deletion strains, locus YLR221C, strain rsa3, stronger effect = lower value", "value": 0.991}, {"measurement": "normalized growth", "setting": "S. cerevisiae deletion strains, locus YLR258W, strain gsy2, stronger effect = lower value", "value": 0.993}, {"measurement": "normalized growth", "setting": "S. cerevisiae deletion strains, locus YLR262C, strain YPT6 (second series), stronger effect = lower value", "value": 0.916}, {"measurement": "normalized growth", "setting": "S. cerevisiae deletion strains, locus YLR262C, strain YPT6, stronger effect = lower value", "value": 0.818}, {"measurement": "normalized growth", "setting": "S. cerevisiae deletion strains, locus YLR268W, strain sec22, stronger effect = lower value", "value": 0.94}, {"measurement": "normalized growth", "setting": "S. cerevisiae deletion strains, locus YLR320W, strain mms22, stronger effect = lower value", "value": 0.98}, {"measurement": "normalized growth", "setting": "S. cerevisiae deletion strains, locus YLR330W, strain CHS5, stronger effect = lower value", "value": 0.995}, {"measurement": "normalized growth", "setting": "S. cerevisiae deletion strains, locus YLR342W, strain FKS1 (second series), stronger effect = lower value", "value": 0.923}, {"measurement": "normalized growth", "setting": "S. cerevisiae deletion strains, locus YLR342W, strain FKS1, stronger effect = lower value", "value": 0.976}, {"measurement": "normalized growth", "setting": "S. cerevisiae deletion strains, locus YLR357W, strain rsc2, stronger effect = lower value", "value": 0.988}, {"measurement": "normalized growth", "setting": "S. cerevisiae deletion strains, locus YLR370C, strain arc18, stronger effect = lower value", "value": 0.969}, {"measurement": "normalized growth", "setting": "S. cerevisiae deletion strains, locus YLR371W, strain rom2, stronger effect = lower value", "value": 0.983}, {"measurement": "normalized growth", "setting": "S. cerevisiae deletion strains, locus YLR384C, strain iki3, stronger effect = lower value", "value": 0.982}, {"measurement": "normalized growth", "setting": "S. cerevisiae deletion strains, locus YLR418C, strain cdc73, stronger effect = lower value", "value": 0.915}, {"measurement": "normalized growth", "setting": "S. cerevisiae deletion strains, locus YML016C, strain PPZ1, stronger effect = lower value", "value": 0.991}, {"measurement": "normalized growth", "setting": "S. cerevisiae deletion strains, locus YML032C, strain rad52, stronger effect = lower value", "value": 0.978}, {"measurement": "normalized growth", "setting": "S. cerevisiae deletion strains, locus YML120C, strain ndi1, stronger effect = lower value", "value": 0.977}, {"measurement": "normalized growth", "setting": "S. cerevisiae deletion strains, locus YML124C, strain tub3, stronger effect = lower value", "value": 0.98}, {"measurement": "normalized growth", "setting": "S. cerevisiae deletion strains, locus YMR058W, strain fet3, stronger effect = lower value", "value": 0.965}, {"measurement": "normalized growth", "setting": "S. cerevisiae deletion strains, locus YMR078C, strain ctf18, stronger effect = lower value", "value": 0.964}, {"measurement": "normalized growth", "setting": "S. cerevisiae deletion strains, locus YMR125W, strain sto1, stronger effect = lower value", "value": 0.995}, {"measurement": "normalized growth", "setting": "S. cerevisiae deletion strains, locus YMR129W, stronger effect = lower value", "value": 0.974}, {"measurement": "normalized growth", "setting": "S. cerevisiae deletion strains, locus YMR205C, strain PFK2, stronger effect = lower value", "value": 0.985}, {"measurement": "normalized growth", "setting": "S. cerevisiae deletion strains, locus YMR223W, strain ubp8, stronger effect = lower value", "value": 0.971}, {"measurement": "normalized growth", "setting": "S. cerevisiae deletion strains, locus YMR231W, strain pep5, stronger effect = lower value", "value": 0.981}, {"measurement": "normalized growth", "setting": "S. cerevisiae deletion strains, locus YMR307W, strain GAS1, stronger effect = lower value", "value": 0.874}, {"measurement": "normalized growth", "setting": "S. cerevisiae deletion strains, locus YNL067W, strain RPL9B, stronger effect = lower value", "value": 0.969}, {"measurement": "normalized growth", "setting": "S. cerevisiae deletion strains, locus YNL071W, strain lat1, stronger effect = lower value", "value": 0.964}, {"measurement": "normalized growth", "setting": "S. cerevisiae deletion strains, locus YNL128W, strain TEP1, stronger effect = lower value", "value": 0.992}, {"measurement": "normalized growth", "setting": "S. cerevisiae deletion strains, locus YNL183C, strain NPR1, stronger effect = lower value", "value": 0.924}, {"measurement": "normalized growth", "setting": "S. cerevisiae deletion strains, locus YNL209W, strain ssb2, stronger effect = lower value", "value": 0.997}, {"measurement": "normalized growth", "setting": "S. cerevisiae deletion strains, locus YNL233W, strain BNI4, stronger effect = lower value", "value": 0.996}, {"measurement": "normalized growth", "setting": "S. cerevisiae deletion strains, locus YNL248C, strain rpa49, stronger effect = lower value", "value": 0.985}, {"measurement": "normalized growth", "setting": "S. cerevisiae deletion strains, locus YNL250W, strain rad50, stronger effect = lower value", "value": 0.981}, {"measurement": "normalized growth", "setting": "S. cerevisiae deletion strains, locus YNL271C, strain bni1, stronger effect = lower value", "value": 0.964}, {"measurement": "normalized growth", "setting": "S. cerevisiae deletion strains, locus YNL298W, strain CLA4, stronger effect = lower value", "value": 0.976}, {"measurement": "normalized growth", "setting": "S. cerevisiae deletion strains, locus YNL307C, strain MCK1, stronger effect = lower value", "value": "0.902 (active)"}, {"measurement": "normalized growth", "setting": "S. cerevisiae deletion strains, locus YNL322C, strain KRE1 (second series), stronger effect = lower value", "value": 0.98}, {"measurement": "normalized growth", "setting": "S. cerevisiae deletion strains, locus YNR049C, strain mso1, stronger effect = lower value", "value": 0.984}, {"measurement": "normalized growth", "setting": "S. cerevisiae deletion strains, locus YNR052C, strain pop2, stronger effect = lower value", "value": 0.97}, {"measurement": "normalized growth", "setting": "S. cerevisiae deletion strains, locus YOL006C, strain TOP1, stronger effect = lower value", "value": 0.919}, {"measurement": "normalized growth", "setting": "S. cerevisiae deletion strains, locus YOL012C, strain htz1", "value": 1.68}, {"measurement": "normalized growth", "setting": "S. cerevisiae deletion strains, locus YOL147C, strain pex11, stronger effect = lower value", "value": 0.983}, {"measurement": "normalized growth", "setting": "S. cerevisiae deletion strains, locus YOR001W, strain rrp6, stronger effect = lower value", "value": 0.943}, {"measurement": "normalized growth", "setting": "S. cerevisiae deletion strains, locus YOR061W, strain CKA2, stronger effect = lower value", "value": 0.985}, {"measurement": "normalized growth", "setting": "S. cerevisiae deletion strains, locus YOR069W, strain VPS5, stronger effect = lower value", "value": 0.988}, {"measurement": "normalized growth", "setting": "S. cerevisiae deletion strains, locus YOR070C, strain gyp1, stronger effect = lower value", "value": 0.986}, {"measurement": "normalized growth", "setting": "S. cerevisiae deletion strains, locus YOR080W, strain dia2, stronger effect = lower value", "value": 0.994}, {"measurement": "normalized growth", "setting": "S. cerevisiae deletion strains, locus YOR083W, strain WHI5, stronger effect = lower value", "value": 1.03}, {"measurement": "normalized growth", "setting": "S. cerevisiae deletion strains, locus YOR106W, strain vam3, stronger effect = lower value", "value": 0.999}, {"measurement": "normalized growth", "setting": "S. cerevisiae deletion strains, locus YOR136W, strain idh2, stronger effect = lower value", "value": 0.997}, {"measurement": "normalized growth", "setting": "S. cerevisiae deletion strains, locus YOR144C, strain elg1, stronger effect = lower value", "value": 0.98}, {"measurement": "normalized growth", "setting": "S. cerevisiae deletion strains, locus YOR184W, strain ser1, stronger effect = lower value", "value": "0.848 (active)"}, {"measurement": "normalized growth", "setting": "S. cerevisiae deletion strains, locus YOR231W, strain MKK1, stronger effect = lower value", "value": 0.984}, {"measurement": "normalized growth", "setting": "S. cerevisiae deletion strains, locus YOR265W, strain rbl2, stronger effect = lower value", "value": 0.983}, {"measurement": "normalized growth", "setting": "S. cerevisiae deletion strains, locus YOR270C, strain vph1, stronger effect = lower value", "value": 0.901}, {"measurement": "normalized growth", "setting": "S. cerevisiae deletion strains, locus YOR290C, strain snf2, stronger effect = lower value", "value": 0.981}, {"measurement": "normalized growth", "setting": "S. cerevisiae deletion strains, locus YOR316C, strain cot1, stronger effect = lower value", "value": 0.978}, {"measurement": "normalized growth", "setting": "S. cerevisiae deletion strains, locus YPL051W, strain arl3, stronger effect = lower value", "value": 0.986}, {"measurement": "normalized growth", "setting": "S. cerevisiae deletion strains, locus YPL055C, strain LGE1, stronger effect = lower value", "value": 0.997}, {"measurement": "normalized growth", "setting": "S. cerevisiae deletion strains, locus YPL078C, strain atp4, stronger effect = lower value", "value": 0.974}, {"measurement": "normalized growth", "setting": "S. cerevisiae deletion strains, locus YPL106C, strain sse1, stronger effect = lower value", "value": 1.06}, {"measurement": "normalized growth", "setting": "S. cerevisiae deletion strains, locus YPL240C, strain hsp82, stronger effect = lower value", "value": 0.991}, {"measurement": "normalized growth", "setting": "S. cerevisiae deletion strains, locus YPL241C, strain CIN2, stronger effect = lower value", "value": 0.996}, {"measurement": "normalized growth", "setting": "S. cerevisiae deletion strains, locus YPL256C, strain CLN2, stronger effect = lower value", "value": 0.942}, {"measurement": "normalized growth", "setting": "S. cerevisiae deletion strains, locus YPR119W, strain clb2, stronger effect = lower value", "value": 0.982}, {"measurement": "normalized growth", "setting": "S. cerevisiae deletion strains, locus YPR141C, strain kar3, stronger effect = lower value", "value": 0.982}, {"measurement": "normalized growth", "setting": "S. cerevisiae deletion strains, locus YPR163C, strain tif3, stronger effect = lower value", "value": 0.986}, {"measurement": "normalized growth", "setting": "S. cerevisiae deletion strains, locus YPR167C, strain met16, stronger effect = lower value", "value": 0.977}, {"measurement": "normalized growth", "setting": "S. cerevisiae deletion strains, strain wtn01, stronger effect = lower value", "value": 0.962}, {"measurement": "normalized growth", "setting": "S. cerevisiae strains, strain wild type, stronger effect = lower value", "value": 0.986}]}]}
